Experimental findings from the supplement of paper PMC9135407 are described below.

Values joined by “and” are separate entries in the source; they are usually repeats but may differ in a detail not shown here. Identical values can stand only once. Counter-ions that a name gives are not always drawn. Among all 5,800 compounds or so, about 620 (11%) showed activity. This is one part of a sample in which actives are shown more often than they occur. A number with no mark means an inactive call.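 How the source made its calls: active = score above a cut-off or among the top three wells of a plate; in these data no inactive exceeds 0.85.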

The test has as its system primary human hepatic stellate cells (donor 1). In words: scaled lipid accumulation score (0 = DMSO-like, 1 = nortriptyline-like); higher = stronger HSC inactivation (lipid re-accumulation), active = hit call of the paper. The conditions noted are these: 48 h.
The mark [1] stands for this setting: library stock concentration: 10 mM.
Where [2] appears, read: library stock concentration: 80 uM.
The mark [3] stands for this setting: library stock concentration: 400 uM.
[4] abbreviates: library stock concentration: 2 mM.
[5] abbreviates: library stock concentration: 1 mM.
Setting [6] is: library stock concentration: 3.33 mM.

Consider `CCCCCCCCCCCCCCCC(=O)C1=C(O)[C@@H](CO)OC1=O`, for which the “scaled lipid accumulation score” value (library stock concentration: 13.6 mM) is no more than -0.012.

As to `CC1(C)[C@H]2CC[C@]1(CS(=O)(=O)O)C(=O)C2=Cc1ccc(C=C2C(=O)[C@@]3(CS(=O)(=O)O)CC[C@@H]2C3(C)C)cc1`, under setting [1], the “scaled lipid accumulation score” value was no more than 0.

On to `O=C1NC(=O)/C(=C\c2cccc(C(F)(F)F)c2)S1` [PIM12 kinase inhibitor V], for which the “scaled lipid accumulation score” value is, setting by setting: under setting [2], no more than -0.001; under setting [3], no more than -0.001; under setting [4], no more than -0.001; under setting [1], 0.011.

For `CCCCCC(=O)CC[C@@H]1[C@@H](CCCCCCC(=O)O)[C@@H](O)C[C@H]1O` [13,14-dihydro-15-keto Prostaglandin F1.alpha.], under setting [5], the “scaled lipid accumulation score” value is no more than 0.

As for `O=[N+]([O-])c1cc(Cl)ccc1S(=O)(=O)N1CCN(Cc2ccccc2)CC1`, the “scaled lipid accumulation score” value under setting [1] was 0.048.

Regarding `CN(C)c1cnccn1`, the “scaled lipid accumulation score” value under setting [1] is no more than 0.

Take `CCCCC[C@](C)(O)/C=C/[C@H]1[C@H](O)CC(=O)[C@@H]1C/C=C\CCCC(=O)O` [15(S)-15-methyl Prostaglandin E2]: the “scaled lipid accumulation score” value under setting [5] is no more than 0.

With `CCc1cc2c(cc1N1CCC(N3CCOCC3)CC1)C(C)(C)c1[nH]c3cc(C#N)ccc3c1C2=O` [listing 1 of 2 here], the “scaled lipid accumulation score” value is no more than -0.016 under setting [2], no more than -0.016 under setting [3] and 0.126 under setting [4].

As for `N#Cc1ccc2[nH]c(O)c(-c3ccc(CN4CCOCC4)cn3)c2c1`, the “scaled lipid accumulation score” value is, setting by setting: under setting [6], 0.477; under setting [1], 0.769.

Regarding `CCc1cc2c(cc1N1CCC(N3CCOCC3)CC1)C(C)(C)c1[nH]c3cc(C#N)ccc3c1C2=O` [listing 2 of 2 here], the “scaled lipid accumulation score” value under setting [1] is 1.17 (active).

Take `CC#CCOC(=O)C1=CCCN(C)C1` [Arecaidine but-2-ynyl ester tosylate]: the “scaled lipid accumulation score” value under setting [1] was no more than 0.

`CCOC(=O)[C@H](CCc1ccccc1)N[C@@H](C)C(=O)N1Cc2cc(OC)c(OC)cc2C[C@H]1C(=O)O` [Moexipril hydrochloride]: the “scaled lipid accumulation score” value under setting [1] is 0.011.

Turning to `CCOC(=O)[C@H](CCc1ccccc1)N[C@@H](C)C(=O)N1Cc2cc(OC)c(OC)cc2C[C@H]1C(=O)O` [Moexipril HCl], the “scaled lipid accumulation score” value was no more than 0 under setting [6] and no more than 0 under setting [1].

With `CO[C@H]1C[C@H](O[C@H]2[C@H](C)[C@@H](O[C@@H]3O[C@H](C)C[C@H](N(C)C)[C@H]3O)[C@@H](C)C[C@@]3(CO3)C(=O)[C@H](C)[C@@H](O)[C@@H](C)[C@@H](C)OC(=O)[C@@H]2C)O[C@@H](C)[C@@H]1O` [Oleandomycin phosphate], the “scaled lipid accumulation score” value was no more than 0. Besides, the “scaled lipid accumulation score” value under setting [1] was no more than 0.

Consider `CCCCCCCCCCCCCCCCOC[C@H](COP(=O)([O-])OCC[N+](C)(C)C)SC(=O)CCCCCC` [Heptanoyl thio-PC], for which the “scaled lipid accumulation score” value under setting [5] is 0.071.

Turning to `Cn1cc(C2=C(c3c4n(c5ccccc35)CCC(CN)C4)C(=O)NC2=O)c2ccccc21` (stereo unspecified) [Bisindoylmaleimide X  HCl salt (Ro 31-8425) (10 mM)], the “scaled lipid accumulation score” value under setting [1] was no more than -0.005.

For the compound `Cn1cc(C2=C(c3ccc(Cl)cc3Cl)C(=O)NC2=O)c2ccccc21` [listing 1 of 5 here], the “scaled lipid accumulation score” value under setting [1] was 1.22 (active).

For `Cn1cc(C2=C(c3ccc(Cl)cc3Cl)C(=O)NC2=O)c2ccccc21` [listing 2 of 5 here], the “scaled lipid accumulation score” value under setting [2] was 0.035; the “scaled lipid accumulation score” value under setting [3] was ≤ -0.009 and 0.379; the “scaled lipid accumulation score” value under setting [4] is 0.225; the “scaled lipid accumulation score” value under setting [6] was 0.555; the “scaled lipid accumulation score” value under setting [1] was 0.564.

Consider `Cn1cc(C2=C(c3c4n(c5ccccc35)CCC(CN)C4)C(=O)NC2=O)c2ccccc21` (stereo unspecified) [Bisindoylmaleimide X HCl salt (Ro 31-8425) (0.4 mM)], for which, under setting [3], the “scaled lipid accumulation score” value was 0.132.

On to `Cn1cc(C2=C(c3ccc(Cl)cc3Cl)C(=O)NC2=O)c2ccccc21` [listing 3 of 5 here], for which the “scaled lipid accumulation score” value under setting [4] is 1.13 (active) and the “scaled lipid accumulation score” value under setting [1] is 1.17 (active).

In the case of `Cn1cc(C2=C(c3ccc(Cl)cc3Cl)C(=O)NC2=O)c2ccccc21` [listing 4 of 5 here], under setting [1], the “scaled lipid accumulation score” value is 1.37 (active).

Regarding `Cn1cc(C2=C(c3cn(CCCSC(=N)N)c4ccccc34)C(=O)NC2=O)c2ccccc21` [Ro 31-8220 mesylate], the “scaled lipid accumulation score” value under setting [1] was no more than -0.001.

Regarding `Cn1cc(C2=C(c3c4n(c5ccccc35)CCC(CN)C4)C(=O)NC2=O)c2ccccc21` (stereo unspecified) [Bisindoylmaleimide X HCl salt (Ro 31-8425) (2 mM)], the “scaled lipid accumulation score” value under setting [4] is no more than 0.

For the compound `Cn1cc(C2=C(c3cn(CCCSC(=N)N)c4ccccc34)C(=O)NC2=O)c2ccccc21` [Ro 31-8220 Mesylate], the “scaled lipid accumulation score” value is, setting by setting: under setting [6], no more than -0.009; under setting [1], 0.514.

Turning to `Cn1cc(C2=C(c3cn(CCCN)c4ccccc34)C(=O)NC2=O)c2ccccc21` [Bisindolylmaleimide VIII (acetate)], under setting [5], the “scaled lipid accumulation score” value is no more than 0.

Turning to `O=C1NC(=O)C(c2cn(CCCO)c3ncccc23)=C1c1cnccn1` [GSK-3b Inhibitor XI], the “scaled lipid accumulation score” value under setting [6] is 0.065.

In the case of `Cn1cc(C2=C(c3ccc(Cl)cc3Cl)C(=O)NC2=O)c2ccccc21` [listing 5 of 5 here], the “scaled lipid accumulation score” value under setting [1] is 1.03 (active).

Regarding `CCCCn1c2ccc(O)cc2c2c3c(c(-c4ccccc4Cl)cc21)C(=O)NC3=O` [Wee1 Inhibitor II], the “scaled lipid accumulation score” value under setting [6] is no more than 0.

Regarding `Cn1cc(C2=C(c3cn(CCCSC(=N)N)c4ccccc34)C(=O)NC2=O)c2ccccc21` [Bisindolylmaleimide IX (mesylate)], the “scaled lipid accumulation score” value under setting [5] is no more than 0.

In the case of `Cn1cc(/C=C2\C(=O)Nc3cccnc32)c2ccccc21`, the “scaled lipid accumulation score” value is no more than -0.005 under setting [3]; 0.002 under setting [4]; ≤ -0.001 and ≤ -0.005 under setting [1].

Take `Cn1cc(C2=C(c3cn(CCCSC(=N)N)c4ccccc34)C(=O)NC2=O)c2ccccc21`: the “scaled lipid accumulation score” value is 0.068 under setting [2]; 0.267 under setting [3]; no more than 0 under setting [4]; no more than 0 under setting [6]; 0.848 under setting [1]; 0.832 (library stock concentration: 10.9 mM).

Consider `NCCCn1cc(C2=C(c3c[nH]c4ccccc34)C(=O)NC2=O)c2ccccc21` [Bisindolylmaleimide III, Hydrochloride], for which the “scaled lipid accumulation score” value under setting [6] was no more than 0.

As for `CCCCCCCCCCCCCCCC(=O)OCC` [Palmitic Acid ethyl ester], under setting [5], the “scaled lipid accumulation score” value is no more than 0.

Turning to `C[N+]1(C)C[C@H](O)C[C@H]1C(=O)[O-]` [Betonicine], the “scaled lipid accumulation score” value was no more than 0.

As for `CCCCC[C@H](O)/C=C/[C@H]1CCC(=O)[C@@H]1C/C=C\CCCC(=O)O` [11-deoxy Prostaglandin E2], under setting [5], the “scaled lipid accumulation score” value is 0.072.
